# Measured values as given in PubChem BioAssay AID588763 (NMMLSC, 2011).
# Entries with a potency or affinity are not part of this list. Unmarked numbers belong to inactive results. The source made the active and inactive calls. How the calls were made is not given here.
# Target: Beta-2 adrenergic receptor (Homo sapiens) (UniProt P07550)
# Test: ADRB2 activation measured by internalization – cell-based, FAP fluorogen, flow cytometry, cherry pick 1, dose response (AID 588763)
# Settings: AM2.2-beta2AR cells, 90 min; series mostly up to 33 µM; activation (receptor internalization): at the top concentration
# Chain of Beta-2 adrenergic receptor (Homo sapiens) (P07550 whole entry, looked up): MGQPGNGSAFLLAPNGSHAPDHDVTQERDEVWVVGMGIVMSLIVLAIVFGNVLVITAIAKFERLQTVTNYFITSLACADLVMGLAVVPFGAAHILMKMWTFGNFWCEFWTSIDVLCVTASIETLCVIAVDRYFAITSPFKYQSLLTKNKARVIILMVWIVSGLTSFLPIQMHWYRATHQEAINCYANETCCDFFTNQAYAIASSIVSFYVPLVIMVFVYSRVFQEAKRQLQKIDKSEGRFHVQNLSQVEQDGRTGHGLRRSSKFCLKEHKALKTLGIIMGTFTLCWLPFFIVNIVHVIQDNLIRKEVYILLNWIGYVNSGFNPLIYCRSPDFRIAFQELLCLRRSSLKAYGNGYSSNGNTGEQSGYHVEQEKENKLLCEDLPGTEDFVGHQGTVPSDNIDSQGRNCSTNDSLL
Compound,activation (receptor internalization) [%],outcome
O=C(Nc1ccc(S(=O)(=O)N2CCCCC2c2cccnc2)cc1)c1ccccc1F (stereo unspecified),27.6,–
O=C(c1cc2c(ccc3ccccc32)o1)N1CCN(c2ncc(C(F)(F)F)cc2Cl)CC1,99.9,–
O=C(CSc1ccc(Cl)cc1)Nc1ccccc1N1CCN(C(=O)c2ccccc2)CC1,80.9,–
COc1ccccc1-c1cc(C(F)(F)F)nc(S(=O)(=O)CCCC(=O)N2CCOCC2)n1,38.6,–
COc1ccc(Cn2nc(-c3ccccc3)c(N3CCCCC3)cc2=O)cc1,16.6,–
Cc1cc(S(=O)(=O)N2CCCCC2)ccc1OCC(=O)Nc1ccccc1,2.64,–
COc1ccccc1C(=O)Nc1ccc2oc(-c3ccc(F)cc3)nc2c1,-9.56,–
CC(=O)Nc1ccc(CN2CCC(Oc3ccc(C(=O)N4CCCC4)cc3)CC2)cc1,-1.14,–
COc1cc(NC(=O)c2ccco2)c(OC)cc1NC(=O)c1cc(OC)c(OC)c(OC)c1,4.51,–
CCN(CC)S(=O)(=O)c1cc(C(=O)Nc2cc(Cl)ccc2N2CCN(C)CC2)ccc1Cl,24.4,–
CN(C)c1ccc(-c2nnn(CC(=O)Nc3ccccc3N3CCOCC3)n2)cc1,0.33,–
CC(C)NCC(O)c1cc(O)cc(O)c1 (stereo unspecified),23.2,–
CC(C)c1nc2sc3c(NCc4ccccc4)ncnc3c2c2c1COC(C)(C)C2,13,–
COc1ccc(OC)c(S(=O)(=O)N(C)CC(=O)N2CCN(c3cccc(Cl)c3)CC2)c1,–,inactive
COc1ccc(OC)c(S(=O)(=O)N(C)CC(=O)N2CCN(c3ccccc3)CC2)c1,–,inactive
N=c1n(CC(=O)c2ccc([N+](=O)[O-])cc2)c2ccccc2n1Cc1ccc(Cl)cc1,103,–
